This note sets out measurements from PubChem BioAssay AID2284192 (EPA ToxCast).

In general, AC50 refers to the concentration at which the activity in the assay is half-maximal.

Active and inactive are the calls of the source. How the source made its calls: active means hit-call score of the fitted dose curve at least 0.9, where 1 is the maximum; inactive means score below 0.9.

Sequence of human Opioid Receptor mu (MOP) Agonism, OPRM1 (gene 4988) (P35372 whole entry, looked up): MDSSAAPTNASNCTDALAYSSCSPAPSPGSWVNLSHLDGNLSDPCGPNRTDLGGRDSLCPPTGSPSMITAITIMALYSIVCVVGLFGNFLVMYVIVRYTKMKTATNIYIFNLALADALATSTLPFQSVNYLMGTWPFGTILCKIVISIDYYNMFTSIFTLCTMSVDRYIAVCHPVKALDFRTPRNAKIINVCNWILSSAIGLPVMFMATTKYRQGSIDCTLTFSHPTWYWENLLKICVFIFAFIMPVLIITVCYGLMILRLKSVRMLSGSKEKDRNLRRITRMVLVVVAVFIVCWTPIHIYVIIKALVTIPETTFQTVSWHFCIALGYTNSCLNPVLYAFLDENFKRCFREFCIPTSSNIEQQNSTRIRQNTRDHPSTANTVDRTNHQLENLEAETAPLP

For the assay, the target named is human Opioid Receptor mu (MOP) Agonism, OPRM1 (gene 4988) (UniProt P35372). Briefly: ERF_FR_GPCR_hOPRM1: Eurofins (ERF) G Protein-Coupled Receptor (GPCR) Radioligand Binding LeadHunter Assay for human Opioid Receptor mu (MOP) Agonism. The protocol:
ERF_FR_GPCR_hOPRM1 is a biochemical, single-readout assay that uses extracted gene-proteins in a cell-free assay. Measurements were taken 2 hour after chemical dosing in a 96-well plate. See mu (MOP) Human Opioid GPCR Binding (Agonist Radioligand) Assay, Cerep.ERF_FR_GPCR_hOPRM1 is an assay component calculated from the ERF_FR_GPCR_hOPRM1 assay. It is designed to measure radioligand binding using a type of binding reporter as detected by scintillation counting with radiometry technology.Data from the assay component ERF_FR_GPCR_hOPRM1 was analyzed at the assay endpoint, ERF_FR_GPCR_hOPRM1, in the positive analysis fitting direction relative to DMSO as the negative control and baseline of activity. Using a type of binding reporter, gain-of-signal activity can be used to understand changes in binding as they relate to gene OPRM1. To generalize the intended target to other relatable targets, this assay endpoint is annotated to the gpcr intended target family, where the subfamily is opioid.
Human cells are incubated for 60 minutes at room temprature with [3H]DAMGO ligand (0.1 nM) and DAMGO as control inhibitor. Test Sample Requirements: Minimum for 1) Screen: 60 ul of 10 mM stock -OR- 1 mg (pre-weighed) for 10 uM final testing. 2) Dose Response: 90 ul of 10 mM stock -OR- 1 mg (pre-weighed) for a top concentration at 10 uM.
As for `O=C(/C=C/c1ccc(O)cc1)CC(=O)/C=C/c1ccc(O)cc1`, the AC50 was 419 nM (active).
